# Experimental data reported in the supplement of paper PMC6555819.
# System: VDR:RXRa (NR concentration 270 nM, RXRa partner concentration 90 nM)
# Experiment: PBM binding z-score (relative to random genomic background probes); higher = stronger binding; sequences stand for … in GC…GCGATTGACAGCGTAGAATGAAGG
# Experimental: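 Protein-binding microarray (Agilent 4x180K custom design, double-stranded 60-nt probes: 5' GC cap, 34-nt variable region, 24-nt constant primer region; full probe sequence given). Purified or IVT nuclear receptor:RXRα heterodimers (3:1 NR:RXRα, mostly 270:90 nM) or homodimers were incubated for 1 h in PBS with 2% milk and no ligand, then detected with Alexa488 antibodies. Fluorescence from o1-orientation probes (~5 replicates averaged) was converted to z-scores against 500 random hg19 background probes. Variable regions are seed direct-repeat (DR0–DR5) sites, all their single-nucleotide variants and half-site ablations.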
row,Sequence,PBM binding z-score
1,TTACCAAGGTGAAAGGTAGTTGATGCACGCCTTG,0.524
2,AGTCAAAGTTCACTATGTAACGTAAGATTCAGCT,3.89
3,TAATATAGGTAAAGGTGAAAGTCGAACGATATGA,1
4,GCAGACAGGTGAAACGCAGGGAACTCAGGGTGGC,-0.604
5,TCTAGTTGGTAACGGAGGTCACACACGACGGGTA,3.8
6,CCTCGGAGGACAACAGGAGGTCAGATCTGCCAGA,1.72
7,ATCTCTAGGTAACAATTTCAGTGAAAGAGAGGAC,0.483
8,CCTTACGGGTCACTGACACGTTATAGCATTTGGA,3.23
9,GATACAGGGTCAGCTAGAGGCCAAAGTATGGAAA,4.26
10,AGAACGAGGGCACGCAGAGTTGATAGCAGAGTAG,2.02
11,CCGACTGGGGCAAGGTTACCAAAACGCACAGCCA,0.129
12,CTACCAAGGTGAACAAAGTCGTTGATTACTATTC,0.601
13,ATCGAAAGGTCGTGAGGCGAGTATACAGAAAGGC,3.18
14,TCATATAGGTAAAACGTGAAAGTCGGTGTGGTAA,0.783
15,TCTCGGAGGACAGGAAGGTCAGAGCTTTCCAGAG,1.57
16,CCTTACGGGTCACTGACAGTTTATAGCATTTGGA,4.21
17,CCTGCTAGGTCGATGGTCAGCTAAAGCAGCTCGC,-0.292
18,AGAATGAGCTTATTAAGATCAGGGAATTGCGGTC,-0.43
19,CAAACTAGGTCAAGAGGTCAAGGTCCGCTTCCCG,5.53
20,CAAACTAGGTCACGAAAGGTCGAAGTCGAATGAC,5.72

row,Sequence,PBM binding z-score
1,TCTGCTCGGTCAACGATGGTCAGCTAATCTGCTA,-0.245
2,TAGCCTAGGTCATGGGACAGTATACCACGCGAAC,2.17
3,TCTTGTAGACCAAAGGTTAAGAAAGCCGAAGCCT,0.807
4,ATCGAAAGGTCGAGGGGAGTATAGAGAAAGGGAA,2.67
5,AGAATGTGGTTAAGATCAGGGAAACAGAATACAT,-0.0223
6,ACTATTAGTTGACTTACGGCAACCGATACGACGC,0.0942
7,GCTTGAAGATCAAGGTTAAGAAAGACTAAGCTAA,0.0982
8,TCGAGTAGGTTAGTCGGGGCAGTCAGCCAACATA,0.666
9,CGAACTACGTCAAGGACAGTGAATCTCCGCACGC,-0.475
10,AGTCAAAGATCACTAGGTAACGTAAGATTCAGCT,-0.124
11,ATACCAAGGTGATCGTGAGGTCGTTGCTACTAAC,3.4
12,CCTAGCAGGCCAGGGTCACTCATGCATTTCGCTT,2.14
13,CTATCAAGGTGAACAAGGTCGTTGATTACTATTC,6.12
14,CCTCGGAGGACAGAAGGTGAGAGCTGTCCGCTTT,-0.483
15,CAGCCTATGTCAGGGCCAGTATAGGAGGAACGTT,-0.493
16,CTACCAAGGTGAACAAGGTCGTTTATTACTATTC,6.54
17,TATACAGGGTCAAAGGCCAGGGTACGAATGTCGA,4.93
18,TAGCCTAGGTCAGATCGGGCCAGTATGCGCTATA,0.446
19,CGAACTAGGTCAAGGATAGTGAATCTCCGCACGC,1.19
20,CCTACTGGGCCAAAGGTCAATGATTCCAATGCTC,4.04
